# In the library only some 2.8% were active in any assay of this set; here they are far more common.
# KCNH2 3.1 inh: inhibitors of human KCNH2 3.1 potassium channel isoform. 340,000 compounds, 0.95% hits. activity change, % (tested at about 1.8 µM). U2OS KCNH2 3.1, thallium flux FluxOr; active compounds read low;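 active = maximum activity change below -70%; inconclusive = maximum activity change from -70% to -50%; inactive = maximum activity change above -50%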;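 also: thallium influx rate constant from kinetic fluorescence after stimulation buffer; % is scaled to controls: 0 for no effect and ±100 for the full control effect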
#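 Kinetic fluorescence (2 min after stimulation buffer) measures Tl+ influx through KCNH2 3.1 expressed by viral transduction in U2OS cells; the rate constant is normalized against DMSO controls serving as positive and negative references.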
# GLP1R cytotox: cytotoxicity in counter-screen for GLP-1R inverse agonists | HEK293 cAMP-luciferase reporter cells, luminescence, 24 h | Potency, µM (doses to about 38.3 µM), for the others: at the top dose activity change, negative = inhibition, usual class: inhibitors | 410,000 compounds, 0.13% hits | AID 624418;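 also: loss of luciferase light is scored as toxicity; potency is read from the fitted curve at half-maximal effect; % is scaled to controls: 0 for no effect and ±100 for the full control effect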
#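 1536-well qHTS counterscreen of the MLSMR; 200 cells/uL, 12 h pre-incubation, 23 nL cpd, 24 h at 37 deg C 5% CO2, luciferase detection reagent, 12 min RT, luminescence. Inhibition = undesired.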
# GLS inhibitor: glutaminase GLS (human) inhibition | O94925 | GLS enzymatic activity, qHTS titration | Potency, µM (series often up to 45.5 µM), without a hit: at the top dose activity change, negative = inhibition, most hits filed as inhibitors | 410,000 compounds, 0.21% hits | AID 624170; also: potency is read from the fitted curve at half-maximal effect; % is scaled to controls: 0 for no effect and ±100 for the full control effect
# Target sequence (O94925 whole entry, looked up): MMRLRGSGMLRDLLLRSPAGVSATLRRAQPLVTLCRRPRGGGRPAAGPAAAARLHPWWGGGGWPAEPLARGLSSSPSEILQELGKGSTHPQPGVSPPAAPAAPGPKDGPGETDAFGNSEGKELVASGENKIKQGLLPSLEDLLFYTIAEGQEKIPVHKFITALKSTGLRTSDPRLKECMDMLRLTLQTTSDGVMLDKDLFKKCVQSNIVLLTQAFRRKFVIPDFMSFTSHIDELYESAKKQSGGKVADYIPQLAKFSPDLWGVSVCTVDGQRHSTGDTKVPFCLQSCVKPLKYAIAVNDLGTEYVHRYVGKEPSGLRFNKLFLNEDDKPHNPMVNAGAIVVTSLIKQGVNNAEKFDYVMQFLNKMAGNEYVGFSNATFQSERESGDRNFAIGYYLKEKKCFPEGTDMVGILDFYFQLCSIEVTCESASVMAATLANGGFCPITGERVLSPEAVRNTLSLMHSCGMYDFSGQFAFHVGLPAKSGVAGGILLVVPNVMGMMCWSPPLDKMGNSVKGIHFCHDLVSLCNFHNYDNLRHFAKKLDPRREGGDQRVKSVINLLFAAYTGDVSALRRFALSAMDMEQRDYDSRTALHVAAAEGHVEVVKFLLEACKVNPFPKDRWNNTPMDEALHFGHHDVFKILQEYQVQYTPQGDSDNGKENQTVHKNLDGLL
#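 Assay buffer: 45 mM KH2PO4 pH 8.2, 0.02% Tween-20. hKGA acts on L-glutamine (1 mM solution added); product glutamate is reported by an oxidase/peroxidase Amplex Red coupling, with fluorescence taken at baseline and 30 min.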
# KCNH2 WT inh: inhibitors of human wildtype KCNH2 potassium channel; activity change, % at 1.84 µM; 340,000 compounds, 0.37% hits; U2OS, BacMam KCNH2, thallium flux FluxOr; active compounds read low;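 active = maximum activity change below -70%; inconclusive = maximum activity change between -70% and -50%; inactive = maximum activity change above -50%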; also: % is scaled to controls: 0 for no effect and ±100 for the full control effect
#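 U2OS cells were transduced with wild-type KCNH2 virus (2.03 x 10^8 / mL) for 4 h at room temperature, then cultured overnight at 37 C. Thallium flux was read with FluxOr dye. Rate constants were normalized to DMSO controls.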
# GLP-1R agonist: GLP-1 receptor (human) agonism | HEK293 GLP-1R CRE-luciferase, luminescence, 4-6 h; cells express a hypersensitive GLP-1R form | AID 624172 | 380,000 compounds, 0.007% hits | Potency, µM (titrated, usually from 45.6 µM), without a hit: top-dose activation, usual class: activators; also: potency is read from the fitted curve at half-maximal effect; % of control where 0% means no effect
# GLP1R inv ag: inverse agonists of human GLP-1 receptor | AID 624417 | P43220 | HEK293 GLP-1R CRE-luciferase, luminescence, 24 h; GLP-1R form is constitutively active | 410,000 compounds, 1.6% hits | Potency, µM (doses to about 38.3 µM), without a hit: at the top dose activity change, negative = inhibition, most hits filed as inhibitors; also: potency is read from the fitted curve at half-maximal effect; % is scaled to controls: 0 for no effect and ±100 for the full control effect; nearly all actives have a fitted effect of over 55% in size
#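 qHTS in 1536-well format: reporter HEK293 cells expressing constitutive GLP-1R activity in DMEM + 10% Nu serum, 24 hr with compounds at 37 deg C, luminescence read after 12 min with detection reagent.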
# An asterisk follows results filed as active; i = inactive; ? = inconclusive; · = no result given; [ ] = dose if it differs, or a comment. Unless noted, calls follow the shape of the dose curve; as a rule, active = well fitted curve in the direction sought with a large enough effect; inconclusive = small, poorly fitted or top-dose-only effect, or another doubt; inactive = no such curve, though single readings can be large; an effect the other way counts as inactive or inconclusive.
SMILES,KCNH2 3.1 inh,GLP1R cytotox,GLS inhibitor,KCNH2 WT inh,GLP-1R agonist,GLP1R inv ag
O=c1ccc(N=Nc2ccccc2)ccc1O,9,11µM*,21%,-18,2%,?
COc1ccc(C2C(O)C(c3c[nH]c4ccccc34)=NN2C(=O)CCl)cc1 (centres undefined),0,11µM*,2%,-8,1%,?
COc1ccccc1OCC1CNC(=O)O1 (centres undefined),·,·,-9%,·,-2%,·
COc1ccc(N2CCN(Cc3nc4c(c(=O)n(C)c(=O)n4C)n3C(C)C)CC2)cc1,·,1%,-2%,·,·,-14%
CC(C)C(=O)Nc1c2c(nn1-c1ccc(F)cc1)CS(=O)(=O)C2,-109*,-2%,5%,-8,16%,17%
COc1ccc(CCNC(=O)Cn2c(=O)n(-c3ccc(OC)c(OC)c3)c(=O)c3ccccc32)cc1OC,·,-2%,4%,·,0%,17%
COc1ccc(C[C@@H]2OC3(C=CC(=O)C=C3)O[C@H]2Cc2ccc(OC)cc2)cc1,-41,4.5µM*,-2%,-8,-12%,?
S=C(NCc1ccccc1)NNc1nc2ccccc2[nH]1,-74*,-29%,-27%,1,5%,?
CN1CCN(C(=S)c2cn(Cc3cccc(F)c3)c3ccccc23)CC1,1,-13%,6%,10,10%,?
COc1ccc(-c2ccc([C@H]3[C@H]4C=CC[C@@H](C)[C@@H]4C(=O)N3Cc3ccccc3)c(F)c2)cc1C,-7,4%,0%,6,3%,4.5µM*
O=C(COC(=O)c1oc2ccccc2c1COc1ccccc1)NCCN1C(=O)CSC1=O,-2,-4%,-10%,-3,-1%,-24%
COc1cccc(N(CC(=O)NCC2CCCO2)C(=O)CNS(=O)(=O)c2ccccc2)c1 (centres undefined),-70*,-12%,-1%,-8,4%,0%
Cc1ccc(C)c(N2CCN(S(=O)(=O)c3cc(C(=O)Nc4ccccc4C(F)(F)F)ccc3F)CC2)c1,·,5%,-9%,·,·,?
CN(C(=O)Cn1cc(S(=O)(=O)Cc2ccccc2Cl)c2ccccc21)c1ccccc1,·,-27%,-7%,·,·,?
COc1ccccc1CNC(=O)c1cc(-c2ccccc2)nn1Cc1cc(C)no1,14,10%,-8%,-1,7%,?
O=C(Nc1c2c(nn1-c1ccc(Cl)cc1)CS(=O)(=O)C2)c1cccc(F)c1,·,-11%,-2%,·,3%,-6%
COc1ccc(C(=O)c2ccc(Br)cc2)c2ccccc12,-6,-8%,-1%,-3,0%,?
Clc1ccc(OCCOCCN2CCc3ccccc3C2)c(Cl)c1,-28,?,-11%,10,11%,11µM*
COc1ccc(-c2nc(N3CCCCCC3)sc2C(=O)c2ccccc2)cc1,-5,29%,9%,-10,5%,2µM*
C#CCN(C[C@@H]1[C@@H](OC(=O)NCC2CCCCC2)[C@@H](OC(=O)NCC2CCCCC2)Cn2c(=O)ccc(=O)n21)S(=O)(=O)c1ccc(C)cc1,-1,?,-2%,2,-14%,2.5µM*
COc1ccc2c(c1)CC(C(=O)NCc1ccc(F)cc1)CO2 (centres undefined),·,0%,5%,·,·,?
Cn1c(=S)c2[nH]c(SCCN3CCCC3)nc2n(C)c1=O,-6,?,-5%,-17,-5%,5.6µM*
CNC(=S)N1N=C(c2ccc(C)cc2)CC1c1ccc(OC)cc1 (centres undefined),-4,-4%,7%,0,-3%,10µM*
CCOc1ccc(NC(=O)CSc2nnc3c(C)cc4ccccc4n23)cc1,·,-12%,-4%,·,·,-6%
Cc1oc(-c2ccc(Cl)cc2)nc1CN1CCC(C(=O)NCCCN2CCOCC2)CC1,-17,-21%,-4%,6,5%,?
SMILES,KCNH2 3.1 inh,GLP1R cytotox,GLS inhibitor,KCNH2 WT inh,GLP-1R agonist,GLP1R inv ag
NC(N)=NN=C(c1ccc(F)cc1)c1ccc(C(F)(F)F)cc1,·,?,2%,15,-3%,1.1µM*
O=C(Nc1ccccc1N1CCOCC1)c1ccc2ccccc2c1,-5,5%,-1%,-7,18%,?
COc1ccc(C(=O)NC(=S)Nc2ccc(CN3CCOCC3)cc2)cc1Br,-16,?,27%,20,-8%,13µM*
CN(C)CC/C=C1/c2ccccc2CS(=O)(=O)c2ccccc21,-7,-8%,-10%,3,6%,8%
CCc1ccc(NC(=O)C(C)Oc2nnc(-c3cccs3)c(-c3cccs3)n2)cc1 (centres undefined),-3,-18%,-4%,-1,0%,10µM*
COc1cccc(-c2ccc(NC(=O)C3CCCN(CCCn4nc(C)cc4C)C3)cc2)c1 (centres undefined),-74*,-14%,-9%,1,1%,?
Cc1[nH]c2ccc(C(=O)NCCN3CCOCC3)cc2c1C,-100*,7%,0%,-1,6%,0%
O=C(O)C1C2C=CC(C2)C1C(=O)NCCCn1ccnc1 (centres undefined),3,4%,3%,1,-8%,-2%
COCCNC(=O)C1CCN(S(=O)(=O)N2CCC3(CC2)OCCO3)CC1,-200*,14%,-4%,-8,3%,18%
Clc1ccc(CNc2ccccc2NCc2ccc(Cl)nc2)cn1,-23,-5%[0.307 µM],13µM*,0,-4%,-14%[0.307 µM]
COc1cc(Cl)c(C)cc1Nc1nc2ccccc2n2cnnc12,·,9%,-13%,·,·,-8%
OC(c1cccc(OCc2ccccc2)c1)c1nnc(-c2ccccc2)o1 (centres undefined),-38,-3%,0%,-12,3%,10µM*
CCS(=O)(=O)N1CCc2cc(C(=O)NCc3ccc(Cl)cc3)ccc21,·,5%,-5%,·,·,-14%
Cc1cc(C)c(O)c(-c2n[nH]c3c2C(c2cccc(O)c2)N(Cc2ccco2)C3=O)c1 (centres undefined),0,?,-7%,-91*,12%,?
C/C(=N/NC(=O)C1CC1(c1ccccc1)c1ccccc1)c1ccco1 (centres undefined),2,9%,-3%,-5,12%,?
O=C(CSc1nnc(Cc2ccc3c(c2)OCO3)n1C1CCCCC1)NC1CCCC1,-4,-12%,-3%,2,8%,?
Cc1cccc(NC(=O)C2CCCN(S(=O)(=O)c3c(C)[nH]c(=O)[nH]c3=O)C2)c1C (centres undefined),·,3%,2%,·,0%,-5%
Nn1c(SCC(=O)Nc2nccs2)nnc1-c1ccccn1,14,4%,1%,-8,7%,5%
